Reference: PubChem BioAssay
For some assays here: Results with a measured potency or affinity are listed apart. This is one part of the list. Active and inactive are the calls of the source.

Experiments:
[1] = test system: TRPC4 beta (transient receptor potential cation channel C4), mouse; assay: activators of mouse TRPC4 channel, confirmation, cell-based, Fluo4 calcium, HEK293 TRPC4beta/mu-opioid, duplicates, 10 µM (AID 2426;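 active = fluorescence ratio normalized to control raised more than 50% in primary screen plus both repeat runs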); conditions: Fluo4 calcium fluorescence, at 10 µM; hits give high values
[2] = test system: transient receptor potential cation channel C4 beta (TRPC4), mouse; assay: activators of mouse TRPC4 channel, confirmation, cell-based, second round, Fluo4, HEK293 TRPC4beta/mu-opioid, 1 µM (AID 2461;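 active = primary screen active and over 50% activation in each of two duplicate runs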); conditions: Fluo4 calcium fluorescence, at 1 µM; hits give high values
[3] = test system: TRPC4 (transient receptor potential cation channel C4 beta), mouse; assay: positive allosteric modulators of mouse TRPC4, confirmation, cell-based, second round, Fluo-4, HEK293 TRPC4beta/mu-opioid, 1 µM (AID 2554;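 active = primary screen hit whose fluorescence ratio, in both repeats, exceeds the weak agonist control mean by 3 SD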); conditions: DAMGO EC20, Fluo-4 calcium flux, at 1 µM; hits give high values
[4] = test system: TRPC4 beta (transient receptor potential cation channel C4), mouse; assay: positive allosteric modulators of mouse TRPC4, confirmation, cell-based, Fluo-4, HEK293 TRPC4beta/mu-opioid (AID 2555;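 active = primary screen hit whose calcium fluorescence ratio, in both repeats, exceeds the weak agonist control mean by 3 SD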); conditions: DAMGO EC20, Fluo-4 calcium flux, at 10 µM; hits give high values
[5] = molecular target: Short transient receptor potential channel 4 (Mus musculus) (UniProt Q9QUQ5); assay: inhibitors of mouse TRPC4 channel, confirmation, cell-based, Fluo4, HEK293 TRPC4beta/mu-opioid (AID 2636;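 active = calcium signal cut by more than 3 SD below the full-agonist control yet still positive, in both repeats and the earlier primary screen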); conditions: DAMGO, Fluo4 calcium flux, at 10 µM; hits give high values
Short transient receptor potential channel 4 (Mus musculus), sequence (Q9QUQ5 whole entry, looked up): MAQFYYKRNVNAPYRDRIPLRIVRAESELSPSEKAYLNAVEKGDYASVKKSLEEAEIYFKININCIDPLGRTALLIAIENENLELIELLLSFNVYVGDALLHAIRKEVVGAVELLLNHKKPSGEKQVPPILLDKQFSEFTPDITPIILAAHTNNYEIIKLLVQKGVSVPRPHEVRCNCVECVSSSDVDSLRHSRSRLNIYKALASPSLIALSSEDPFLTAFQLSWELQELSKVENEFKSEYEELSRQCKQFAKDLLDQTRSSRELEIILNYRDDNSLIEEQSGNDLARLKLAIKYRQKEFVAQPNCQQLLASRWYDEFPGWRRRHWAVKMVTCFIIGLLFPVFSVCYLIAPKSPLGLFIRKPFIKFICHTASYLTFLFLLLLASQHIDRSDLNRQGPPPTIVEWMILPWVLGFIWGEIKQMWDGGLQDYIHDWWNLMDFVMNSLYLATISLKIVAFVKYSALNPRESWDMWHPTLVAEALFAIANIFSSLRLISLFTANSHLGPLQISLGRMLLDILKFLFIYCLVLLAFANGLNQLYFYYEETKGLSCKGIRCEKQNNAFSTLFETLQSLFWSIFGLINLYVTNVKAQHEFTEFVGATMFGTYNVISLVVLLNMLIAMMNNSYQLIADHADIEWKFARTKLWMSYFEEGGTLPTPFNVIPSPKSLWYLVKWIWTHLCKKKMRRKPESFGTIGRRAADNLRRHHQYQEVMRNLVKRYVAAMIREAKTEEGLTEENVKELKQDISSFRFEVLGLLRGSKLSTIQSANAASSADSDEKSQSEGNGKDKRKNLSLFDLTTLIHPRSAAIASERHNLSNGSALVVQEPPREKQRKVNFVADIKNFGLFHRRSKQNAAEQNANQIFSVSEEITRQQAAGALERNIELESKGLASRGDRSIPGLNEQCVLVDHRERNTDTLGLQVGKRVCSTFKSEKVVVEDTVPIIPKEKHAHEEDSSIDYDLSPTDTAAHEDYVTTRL

[6] = molecular target: Short transient receptor potential channel 4 (Mus musculus) (UniProt Q9QUQ5); assay: inhibitors of mouse TRPC4 channel, confirmation, cell-based, second round, Fluo4, HEK293 TRPC4beta/mu-opioid, 1 µM (AID 2637;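 active = calcium signal ratio cut to more than 3 SD under the fully stimulated control mean yet still positive, in both repeats and the primary screen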); conditions: Fluo4 calcium flux, DAMGO, at 1 µM; hits give high values
[7] = molecular target: Short transient receptor potential channel 4 (Mus musculus) (UniProt Q9QUQ5); assay: mouse TRPC4 channel activators, dose response, cell-based, HEK293 TRPC4/mu-opioid, Fluo-4 calcium (AID 434937;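 active = primary screen activator hit with a dose response curve and TRPC4 channel activation at any tested dose; inactive = no activation, no dose response, or not a primary hit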)
[8] = molecular target: Short transient receptor potential channel 4 (Mus musculus) (UniProt Q9QUQ5); assay: TRPC4 positive allosteric modulators, dose response, cell-based, HEK293 TRPC4/mu-opioid, Fluo-4 calcium, EC20 DAMGO (AID 434941;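 active = earlier screen potentiator hit that boosts the TRPC4 ion channel at some dose, with a dose response; inactive = no potentiation, no dose response, or not a prior hit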;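 note: calcium entry triggered by an EC20 dose of DAMGO at the co-expressed mu-opioid receptor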)
[9] = molecular target: Short transient receptor potential channel 4 (Mus musculus) (UniProt Q9QUQ5); assay: mouse TRPC4 channel inhibitors, dose response, cell-based, HEK293 TRPC4/mu-opioid, Fluo-4 calcium (AID 434942;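 active = primary screen inhibitor hit that blocks the TRPC4 channel at some tested dose, yielding a dose curve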)
[10] = molecular target: Short transient receptor potential channel 6 (Mus musculus) (UniProt Q61143); assay: inhibition of mouse TRPC6 channel, confirmation, selectivity assay for TRPC4 inhibitor project, cell-based, HEK293, membrane potential dye, duplicate (AID 434948;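 active = active in primary screen and both duplicates, each dropping signal beyond three positive-control SD with fluorescence still positive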); conditions: HEK293 TRPC6, membrane potential dye fluorescence, at 10 µM, stimulated with maximal-effect acetylcholine; hits give high values
Short transient receptor potential channel 6 (Mus musculus), sequence (Q61143 whole entry, looked up): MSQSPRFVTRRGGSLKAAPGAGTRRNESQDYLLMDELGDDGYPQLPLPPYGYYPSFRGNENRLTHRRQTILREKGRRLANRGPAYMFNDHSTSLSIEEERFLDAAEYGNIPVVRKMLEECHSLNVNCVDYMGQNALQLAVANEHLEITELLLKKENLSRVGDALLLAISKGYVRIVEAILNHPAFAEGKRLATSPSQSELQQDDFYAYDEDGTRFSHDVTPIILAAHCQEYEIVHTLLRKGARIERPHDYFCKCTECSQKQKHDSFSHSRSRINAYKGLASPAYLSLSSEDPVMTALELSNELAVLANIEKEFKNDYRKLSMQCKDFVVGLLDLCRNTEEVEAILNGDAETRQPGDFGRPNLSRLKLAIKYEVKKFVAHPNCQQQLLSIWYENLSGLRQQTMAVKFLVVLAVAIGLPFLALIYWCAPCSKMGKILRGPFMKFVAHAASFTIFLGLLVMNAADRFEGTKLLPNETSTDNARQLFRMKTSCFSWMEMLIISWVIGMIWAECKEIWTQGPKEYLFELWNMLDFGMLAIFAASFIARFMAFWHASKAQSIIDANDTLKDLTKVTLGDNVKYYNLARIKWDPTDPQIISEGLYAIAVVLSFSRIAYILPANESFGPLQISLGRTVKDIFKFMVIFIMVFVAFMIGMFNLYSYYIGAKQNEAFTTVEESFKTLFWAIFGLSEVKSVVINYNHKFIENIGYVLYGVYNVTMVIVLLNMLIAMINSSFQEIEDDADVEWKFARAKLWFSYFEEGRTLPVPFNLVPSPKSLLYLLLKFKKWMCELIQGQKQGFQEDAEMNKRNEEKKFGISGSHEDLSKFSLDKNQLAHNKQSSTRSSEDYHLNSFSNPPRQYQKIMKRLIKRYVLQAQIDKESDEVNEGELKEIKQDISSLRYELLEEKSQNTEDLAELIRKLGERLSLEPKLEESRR

[11] = molecular target: Short transient receptor potential channel 6 (Mus musculus) (UniProt Q61143); assay: activation of mouse TRPC6 channel, confirmation, selectivity assay for TRPC4 activator project, cell-based, HEK293, membrane potential dye, duplicate (AID 434950); conditions: HEK293 TRPC6, membrane potential fluorescence, at 10 µM; hits give high values
[12] = molecular target: Short transient receptor potential channel 6 (Mus musculus) (UniProt Q61143); assay: TRPC6 potentiation by TRPC4 potentiator hits, confirmation, selectivity assay for TRPC4 potentiator project, HEK293 cells, membrane potential dye, duplicate (AID 434952;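 active = compound raising the membrane signal above positive-control mean plus 3 SD in both repeats, and a primary screen hit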); conditions: HEK293 TRPC6, membrane potential dye fluorescence, at 10 µM, maximal acetylcholine added after compound; hits give high values
[13] = molecular target: Short transient receptor potential channel 4 (Mus musculus) (UniProt Q9QUQ5); assay: calcium flux activators in TRPC4/5HT1a cells, counter-screen for TRPC4 activator project, cell-based, second counter screen, HEK293 TRPC4/5HT1a, Fluo-4 (AID 434977;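 active = calcium signal rise above buffer-control mean plus 5 SD in both duplicates, and also a hit in the primary screen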); conditions: Fluo-4 calcium flux, at 10 µM; hits give high values
[14] = calcium flux inhibitors in TRPC4/5HT1a cells, confirmation, counter-screen for TRPC4 inhibitor project, cell-based, second counter screen, HEK293 TRPC4/5HT1a, Fluo-4 (AID 434978;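 active = primary screen active whose calcium signal fell more than 3 SD beyond the full-serotonin control mean in both duplicate plates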;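 note: serotonin given first at submaximal then at maximal dose after compound preincubation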); conditions: Fluo-4 calcium flux, at 10 µM, serotonin added to trigger calcium flux; hits give high values
[15] = test system: TRPC4 (mouse), co-expressed with 5HT1a in HEK293; assay: calcium flux potentiators in TRPC4/5HT1a cells, confirmation, counter-screen for TRPC4 potentiator project, cell-based, second counter screen, HEK293 TRPC4/5HT1a, Fluo-4 (AID 434979;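 active = signal rise over 3 SD above mean of control wells given weak agonist, in both repeats and first screen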); conditions: Fluo-4 calcium flux, at 10 µM, serotonin added at its EC20 dose; hits give high values
[16] = calcium flux activation in mu-opioid HEK293 cells, confirmation, counter-screen for TRPC4 activator project, cell-based, HEK293 mu-opioid receptor line (AID 449723;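 active = hit in primary screen, with calcium signal over 5 SD above buffer well mean in both duplicates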;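 note: counter screen cells carry the mu-opioid receptor alone and lack TRPC4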); conditions: Fluo-4 calcium fluorescence, at 10 µM; hits give high values
[17] = calcium flux enhancement in mu-opioid HEK293 cells, confirmation, counter-screen for TRPC4 allosteric potentiator project, cell-based, HEK293 mu-opioid receptor line (AID 449724;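 active = calcium signal rise more than 3 SD above the low-dose agonist control mean, in both duplicate plates and the primary screen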); conditions: Fluo-4 calcium flux, at 10 µM, compound added before EC20 DAMGO stimulus; hits give high values
[18] = nonspecific thallium flux increase in parental CHO-K1, confirmation, counter-screen for KCNQ2 potentiator project, cell-based, FluxOR thallium flux, duplicate (AID 2282;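 active = signal rise of at least 3 SD above the untreated control mean, in both duplicate wells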;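 note: counter screen of KCNQ2 potentiator hits so any rise reflects channel-independent effects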); conditions: parental CHO-K1 cells, FluxOR thallium flux fluorescence; at 10 µM; hits give high values; zero = vehicle mean+3SD, 100% = vehicle-minus-blank window
[19] = molecular target: Potassium voltage-gated channel subfamily KQT member 1 (Homo sapiens) (UniProt P51787); assay: human KCNQ1 channel potentiation off-target, confirmation, selectivity assay for KCNQ2 potentiator project, cell-based, CHO, FluxOR thallium flux (AID 2283;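 active = fluorescence ratio rise of at least 3 SD of vehicle wells above their mean, in both replicate wells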;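 note: 0% = vehicle mean plus 3 SD and 100% = vehicle minus unstimulated blank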); conditions: CHO KCNQ1 stable, FluxOR thallium flux fluorescence; at 10 µM; hits give high values; beyond 3SD, as % of vehicle-control signal
Potassium voltage-gated channel subfamily KQT member 1 (Homo sapiens), sequence (P51787 whole entry, looked up): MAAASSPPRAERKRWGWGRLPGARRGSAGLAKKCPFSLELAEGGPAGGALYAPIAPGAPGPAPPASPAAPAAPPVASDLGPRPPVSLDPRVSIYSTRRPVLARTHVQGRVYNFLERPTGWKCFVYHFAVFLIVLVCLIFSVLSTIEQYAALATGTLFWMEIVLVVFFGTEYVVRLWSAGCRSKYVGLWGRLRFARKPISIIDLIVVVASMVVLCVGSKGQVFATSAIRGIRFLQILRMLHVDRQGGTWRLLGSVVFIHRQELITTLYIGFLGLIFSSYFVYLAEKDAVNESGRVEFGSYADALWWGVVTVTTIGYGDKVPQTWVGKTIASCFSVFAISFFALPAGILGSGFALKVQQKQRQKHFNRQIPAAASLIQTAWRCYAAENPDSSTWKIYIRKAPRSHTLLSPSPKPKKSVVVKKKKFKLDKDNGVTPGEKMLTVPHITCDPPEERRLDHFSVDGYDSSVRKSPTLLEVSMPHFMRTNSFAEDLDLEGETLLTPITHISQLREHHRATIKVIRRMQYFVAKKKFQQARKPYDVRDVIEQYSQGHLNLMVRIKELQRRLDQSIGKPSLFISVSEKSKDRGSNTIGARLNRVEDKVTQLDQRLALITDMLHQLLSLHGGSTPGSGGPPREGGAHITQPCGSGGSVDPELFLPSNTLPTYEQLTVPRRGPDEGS

[20] = molecular target: Potassium voltage-gated channel subfamily KQT member 2 (Rattus norvegicus) (UniProt O88943); assay: rat KCNQ2 channel potentiators, confirmation, cell-based, CHO, FluxOR thallium flux, duplicate (AID 2287;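 active = fluorescence ratio rising 3 SD or more over the vehicle control mean in both replicates, plus primary screen hit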;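 note: peak minus minimum thallium fluorescence divided by baseline after K/Tl stimulus; 0% = vehicle mean plus 3 SD and 100% = vehicle minus unstimulated blank difference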); conditions: CHO-KCNQ2 cells, FluxOR thallium flux fluorescence; at 10 µM; hits give high values
[21] = molecular target: Inward rectifier potassium channel 2 (Mus musculus) (UniProt P35561); assay: PubChem AID 2345; conditions: HEK293 Kir2.1, FluxOR thallium flux fluorescence; at 10 µM; hits give high values;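 note: 0% = vehicle mean plus 3 SD and 100% = vehicle minus no-stimulus blank window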
Inward rectifier potassium channel 2 (Mus musculus), sequence (P35561 whole entry, looked up): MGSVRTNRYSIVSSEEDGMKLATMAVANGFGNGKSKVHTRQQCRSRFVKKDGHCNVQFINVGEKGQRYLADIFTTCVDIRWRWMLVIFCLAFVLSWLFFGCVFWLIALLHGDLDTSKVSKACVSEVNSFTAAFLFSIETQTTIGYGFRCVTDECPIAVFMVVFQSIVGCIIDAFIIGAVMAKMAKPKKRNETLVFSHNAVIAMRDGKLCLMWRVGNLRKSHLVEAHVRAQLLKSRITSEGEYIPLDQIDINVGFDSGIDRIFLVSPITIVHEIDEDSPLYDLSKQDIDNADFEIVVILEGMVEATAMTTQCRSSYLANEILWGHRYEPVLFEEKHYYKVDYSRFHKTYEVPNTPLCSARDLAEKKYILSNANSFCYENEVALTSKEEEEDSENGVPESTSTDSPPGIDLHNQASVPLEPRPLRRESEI

[22] = molecular target: Potassium voltage-gated channel subfamily KQT member 2 (Rattus norvegicus) (UniProt O88943); assay: potentiators of retigabine-insensitive KCNQ2 W236L, mechanism study for KCNQ2 potentiator project, cell-based, rat KCNQ2 W236L, CHO, automated patch clamp (AID 2558;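 active = current increase at least 3 SD of the untreated controls above them in both duplicate recordings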); conditions: at 25 µM; outcome: automated patch clamp current
[23] = molecular target: Short transient receptor potential channel 4 (Mus musculus) (UniProt Q9QUQ5); assay: mouse TRPC4 membrane potential modulation by TRPC6 hits, confirmation, selectivity assay for TRPC6 inhibitor project, cell-based, second specificity screen, HEK293 TRPC4/mu-opioid (AID 2776;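 active = compounds whose fluorescence signal differed from control wells by over 3 SD, either direction, in both duplicate plates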); conditions: HEK293 TRPC4/MOR, membrane potential dye fluorescence, at 10 µM, channel activated by saturating DAMGO dose; hits give high values
[24] = test system: transient receptor potential cation channel C4 (TRPC4), mouse; assay: mouse TRPC4 modulation by TRPC6 hits, confirmation, selectivity assay for TRPC6 inhibitor project, cell-based, HEK293 TRPC4/mu-opioid, membrane potential dye (AID 2777;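 active = rise or fall in signal beyond 3 SD of buffer-only wells in both replicate plates, either sign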;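 note: integrated kinetic ratio of fluorescence range over baseline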); conditions: membrane potential fluorescence, at 10 µM
[25] = nonspecific membrane potential effects, parental HEK293, confirmation, counter-screen for TRPC6 inhibitor project, cell-based, second counter screen (AID 2779;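 active = membrane potential signal moving either way by over 3 SD of the maximum-effect control, in both duplicate plates, meaning non-specific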); conditions: parental HEK293 membrane potential dye fluorescence; at 10 µM; maximal acetylcholine challenge after compound addition
[26] = membrane potential modulation in parental HEK293, confirmation, counter-screen for TRPC6 inhibitor project, cell-based (AID 2780;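 active = membrane potential signal shifting up or down by more than 3 SD of buffer-only wells, on both duplicate plates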;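 note: plate controls were buffer EC0 wells for no effect and acetylcholine ECmax wells for full effect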); conditions: parental HEK293 membrane potential dye fluorescence; at 10 µM
[27] = molecular target: Short transient receptor potential channel 6 (Mus musculus) (UniProt Q61143); assay: mouse TRPC6 channel inhibitors, confirmation, HEK293 cells, membrane potential dye, duplicate (AID 488960;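 active = fluorescence ratio falls more than 5 SD below the full-stimulation control mean, in both duplicate runs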;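 note: integrated fluorescence ratio of peak minus minimum over baseline after agonist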); conditions: ACh-evoked depolarization, at 10 µM; hits give high values
[28] = molecular target: Short transient receptor potential channel 6 (Mus musculus) (UniProt Q61143); assay: mouse TRPC6 channel activators, confirmation, HEK293 cells, membrane potential dye, duplicate (AID 488961;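 active = ratio signal rise beyond 5 SD above unstimulated control wells' mean, seen in both duplicate runs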); conditions: HEK293-TRPC6 membrane potential dye fluorescence, FDSS, at 10 µM; hits give high values
[29] = thallium flux activation in parental CHO cells, counter-screen for KCNQ1 potentiator project (AID 493006;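 active = duplicate-averaged activation above buffer control mean plus 5 SD of those controls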;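 note: fluorescence ratio of max minus min over baseline after K+ and Tl+ depolarization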); conditions: parental CHO-K1 cells, FluxOR thallium flux, at 10 µM; hits give high values
[30] = molecular target: Potassium voltage-gated channel subfamily KQT member 1 (Homo sapiens) (UniProt P51787); assay: KCNQ1 potassium channel potentiators, confirmation, FluxOR thallium flux, CHO cells, duplicates (AID 493007;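 active = potentiation averaged over duplicate wells exceeding buffer-only control mean by more than 3 SD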;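 note: 0% = buffer-only wells and 100% = R-L3 activator control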); conditions: KCNQ1 cell line, FluxOR thallium flux fluorescence, at 10 µM; hits give high values, % of reference activator effect, buffer zero
[31] = molecular target: Potassium voltage-gated channel subfamily KQT member 2 (Rattus norvegicus) (UniProt O88943); assay: rat KCNQ2 channel potentiation, selectivity assay for KCNQ1 potentiator project, KCNQ2-CHO-K1 cells (AID 493009;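 active = mean duplicate potentiation above the buffer control mean plus 5 SD of buffer wells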;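 note: assay conditions were tuned for KCNQ1 rather than KCNQ2 modulators; signal is max minus min fluorescence divided by baseline after thallium stimulus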); conditions: FluxOR thallium flux fluorescence, at 10 µM; hits give high values, scaled: buffer 0, activator control 100
[32] = molecular target: Potassium voltage-gated channel subfamily KQT member 1 (Homo sapiens) (UniProt P51787); assay: KCNQ1 channel current potentiators, confirmation, orthogonal assay for KCNQ1 potentiator project, IonWorks patch clamp, KCNQ1-CHO cells (AID 493184;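 active = current rise at least 3 SD above the untreated control mean in each of two repeat wells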); conditions: automated patch clamp current, at 10 µM; hits give high values

CCOC(=O)C1=NNC(C(=O)c2ccc(Cl)cc2)C1c1ccc(OC)cc1 (centres undefined)
inactive: outcome [1] | outcome [2] | outcome [3] | outcome [4] | outcome [5] | outcome [6] | outcome [7] | outcome [8] | outcome [9] | outcome [10] | outcome [11] | outcome [12] | outcome [13] | outcome [14] | outcome [16] | outcome [17]
active: potentiation [15] 8.48%

Oc1c(Cl)cc(Cl)c(Cl)c1Cc1c(O)c(Cl)cc(Cl)c1Cl
inactive: activation over 3SD threshold [19] -3.6% | activity over 3SD threshold [21] -73.8% | outcome [22] | outcome [28] | outcome [32]
active: activity increase over 3SD of controls [18] 45% | potentiation, less the hit threshold [20] 112% | inhibition [23] 29.5% | activity change, negative = inhibition [24] 4.36% | signal change vs control [25] -19% | membrane potential signal change [26] 2.04% | inhibition [27] 96.7% | activation [29] 414% | potentiation [30] 81.5% | potentiation [31] 480%

Cc1nn(-c2ccccc2)c2nc(-c3ccccc3)cc(C(=O)N3CCOCC3)c12
inactive: outcome [1] | outcome [2] | outcome [3] | outcome [5] | outcome [6] | outcome [7] | outcome [8] | outcome [9] | outcome [10] | outcome [11] | outcome [12] | outcome [13] | outcome [14] | outcome [16] | outcome [17]
active: potentiation [4] 15% | potentiation [15] 34.4%

CN(C)CCOC(=O)C1(c2ccccc2)CCOCC1
inactive: outcome [1] | outcome [2] | outcome [3] | outcome [5] | outcome [6] | outcome [7] | outcome [8] | outcome [9] | outcome [10] | outcome [11] | outcome [12] | outcome [13] | outcome [14] | outcome [16] | outcome [17]
active: potentiation [4] 8% | potentiation [15] 23.2%

CC(C)Oc1ccccc1C1CC(=O)Nc2cc3c(cc21)OCCO3 (centres undefined)
active: potentiation [4] 44% | potentiation [15] 96.2%
inactive: outcome [1] | outcome [2] | outcome [3] | outcome [5] | outcome [6] | outcome [7] | outcome [8] | outcome [9] | outcome [10] | outcome [11] | outcome [12] | outcome [13] | outcome [14] | outcome [16] | outcome [17]

CC(C)c1nc(N2CCOCC2)c(C#N)c2c1CCCC2
inactive: outcome [1] | outcome [2] | outcome [3] | outcome [4] | outcome [5] | outcome [6] | outcome [7] | outcome [8] | outcome [9] | outcome [10] | outcome [11] | outcome [12] | outcome [13] | outcome [14] | outcome [15] | outcome [16] | outcome [17]

OC(CNCCc1ccc(C(F)(F)F)cc1)COc1ccc2ccccc2c1 (centres undefined)
inactive: outcome [1] | outcome [2] | outcome [3] | outcome [4] | outcome [5] | outcome [6] | outcome [7] | outcome [8] | outcome [9] | outcome [10] | outcome [11] | outcome [12] | outcome [13] | outcome [14] | outcome [15] | outcome [16] | outcome [17]

CCOC(=O)c1c(C(F)(F)C(F)(F)C(F)(F)C(F)(F)F)n[nH]c1C
inactive: outcome [1] | outcome [2] | outcome [3] | outcome [4] | outcome [5] | outcome [6] | outcome [7] | outcome [8] | outcome [9] | outcome [10] | outcome [11] | outcome [12] | outcome [13] | outcome [14] | outcome [15] | outcome [16] | outcome [17]
